{
  "source": "PubChem BioAssay (NCATS)",
  "note": "Values joined by “and” are separate entries in the source; they are usually repeats but may differ in a detail not shown here. Equal values may be shown once. Inconclusive results are not listed. A number with no mark means an inactive call. Calls come from the whole dose curve; as a rule, active = well fitted activation curve with a large enough effect in the signal ratio; inconclusive = small, poorly fitted or top-dose-only effect, or a change in a side signal; inactive = flat fitted curve, though single readings scatter; the % refers to the signal ratio.",
  "data": [
    {"assay": "qHTS assay for small molecule activators of the nuclear factor-kappa B (NF-kB) signaling pathway (AID 651749); note: series mostly up to about 77 µM; % of control where 0% means no effect", "conditions": "NF-kB-bla ME-180 cells, beta-lactamase FRET ratio, 16 h; stronger effect = higher value", "outline": "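ME-180 cells stably carrying a beta-lactamase reporter under an NF-kB response element were exposed to compound or DMSO vehicle for 16 hr at 37C, 5% CO2. Pathway activation was read by FRET, since reporter expression disrupts FRET.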", "values": [
      {"smiles": "CC1(COc2ccc(CC3SC(=O)NC3=O)cc2)CCCCC1", "note": "(centres undefined)", "activation": "0.57%"},
      {"smiles": "CCCN(CCC)S(=O)(=O)c1ccc(C(=O)O)cc1", "activation": "0.183% and -3.09%"},
      {"smiles": "C#C[C@]1(O)CC[C@H]2[C@@H]3CCC4=Cc5oncc5C[C@]4(C)[C@H]3CC[C@@]21C", "activation": "0.141%"},
      {"smiles": "CCCCCCCCCCCCCC(=O)OC(C)C", "activation": "0.876%"},
      {"smiles": "CCCCC(CC)COC(=O)c1ccc(N(C)C)cc1", "note": "(centres undefined)", "activation": "-1.46% and -0.821%"},
      {"smiles": "CCCCCCCCCCCCCCCCO", "activation": "-1.7%"},
      {"smiles": "COc1ccc(C(Cl)=C(c2ccc(OC)cc2)c2ccc(OC)cc2)cc1", "activation": "3.39%"},
      {"smiles": "O=C(O)c1ccc(S(=O)(=O)N(Cl)Cl)cc1", "activation": "-0.114%"},
      {"smiles": "CC(C)(C)CC(C)(C)c1ccc(O)c(-n2nc3ccccc3n2)c1", "activation": "1.97%"},
      {"smiles": "CC1(C)OC[C@@H]2O[C@@]3(C(=O)O)OC(C)(C)O[C@H]3[C@@H]2O1", "activation": "0.144%"},
      {"smiles": "C=C[C@H]1CN2CC[C@H]1C[C@@H]2[C@@H](O)c1ccnc2ccc(OC)cc12", "activation": "-0.176%"},
      {"smiles": "COc1ccc(C(=O)c2ccccc2)c(O)c1", "activation": "0.344% and -5.21%"},
      {"smiles": "Oc1c(Cl)cc(Cl)c(Cl)c1Cc1c(O)c(Cl)cc(Cl)c1Cl", "activation": "-1.07%"},
      {"smiles": "CCCCCCCCCCCCCCCC(=O)O", "activation": "-0.401%"},
      {"smiles": "CCCCCCCCOc1ccc(C(=O)c2ccccc2)c(O)c1", "activation": "-6.3%"},
      {"smiles": "NCCNc1cccc2ccccc12", "activation": "-0.261% and 2.79%"},
      {"smiles": "CCCCOC(=O)CC(CC(=O)OCCCC)(OC(C)=O)C(=O)OCCCC", "activation": "-0.845%"},
      {"smiles": "OC[C@H]1O[C@@H]2O[C@H]3[C@H](O)[C@@H](O)[C@@H](O[C@H]4[C@H](O)[C@@H](O)[C@@H](O[C@H]5[C@H](O)[C@@H](O)[C@@H](O[C@H]6[C@H](O)[C@@H](O)[C@@H](O[C@H]7[C@H](O)[C@@H](O)[C@@H](O[C@H]8[C@H](O)[C@@H](O)[C@@H](O[C@H]1[C@H](O)[C@H]2O)O[C@@H]8CO)O[C@@H]7CO)O[C@@H]6CO)O[C@@H]5CO)O[C@@H]4CO)O[C@@H]3CO", "activation": "-1.13%"},
      {"smiles": "NC(=O)c1ccccc1O", "activation": "-1.49%"}
    ]}
  ]
}
